Source: PubChem BioAssay AID623992 (NMMLSC, 2012)
Potency and affinity values are given separately. The source made the active and inactive calls.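 Rule for the calls: active = compounds whose fitted half-maximal effective concentration for blocking dye efflux is below 100 µM; inactive = the rest.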

The compounds below were run against Benomyl/methotrexate resistance protein (Candida albicans) (UniProt P28873) (assay: CaMdr1 efflux pump inhibitor potency, dose response, singleplex, Cherry Pick2 set (AID 623992)). Conditions: S. cerevisiae AD/CaMDR1, Nile Red efflux, flow cytometry; series mostly up to 100 µM.
Chain of Benomyl/methotrexate resistance protein (Candida albicans) (P28873 whole entry, looked up): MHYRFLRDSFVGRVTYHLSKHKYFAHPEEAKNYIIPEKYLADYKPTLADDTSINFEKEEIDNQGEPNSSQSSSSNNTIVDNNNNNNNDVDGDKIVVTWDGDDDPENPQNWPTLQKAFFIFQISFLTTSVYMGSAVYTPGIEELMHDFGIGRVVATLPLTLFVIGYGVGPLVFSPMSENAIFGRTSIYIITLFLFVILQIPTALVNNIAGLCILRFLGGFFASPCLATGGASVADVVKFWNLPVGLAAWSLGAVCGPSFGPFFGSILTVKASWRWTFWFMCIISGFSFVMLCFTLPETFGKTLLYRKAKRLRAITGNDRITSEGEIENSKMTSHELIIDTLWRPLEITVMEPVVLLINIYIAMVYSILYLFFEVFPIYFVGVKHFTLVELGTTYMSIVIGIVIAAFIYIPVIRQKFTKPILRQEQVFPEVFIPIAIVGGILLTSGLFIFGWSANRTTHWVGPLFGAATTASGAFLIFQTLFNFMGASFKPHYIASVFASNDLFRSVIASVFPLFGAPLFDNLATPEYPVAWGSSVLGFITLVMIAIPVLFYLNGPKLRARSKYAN

outcome, inactive:
COc1ccc([C@H]2CC(=O)C=C(c3ccnc4ccc(Cl)cc34)C2)cc1, C[C@@]12C(=O)Nc3ccc(Cl)cc3C(=O)N1[C@H]1c3cc(Cl)ccc3OC[C@@H]1[C@@H]2c1ccccc1, C[C@@]12C(=O)Nc3cc(F)c(F)cc3C(=O)N1[C@H]1c3cc(Cl)ccc3OC[C@@H]1[C@@H]2c1ccccc1, COc1ccc2nc(NC(=O)c3cccs3)sc2c1, COc1ccc(CN2C(=O)C(C)Nc3ncnc(N4CCN(c5ccccc5)CC4)c32)cc1 (stereo unspecified), NS(=O)(=O)c1ccc(N2N=C(c3ccccc3)CC2c2ccc(F)cc2)cc1 (stereo unspecified), COc1ccc(N2CCN(C(=O)C3CCCN(c4ncnc5c4nc4n5CCCCC4)C3)CC2)cc1 (stereo unspecified), COc1ccc(C2CC(c3cccc(OC)c3)=NN2c2ccc(S(N)(=O)=O)cc2)cc1 (stereo unspecified), CCOc1cccc2sc(NC(=O)c3ccc(Br)s3)nc12, CN1Cc2cc(C(=O)c3ccccc3O)cnc2NC1=O, O=C(C[n+]1cc(-c2ccc(F)cc2)n2c1CCC2)N1c2ccccc2Sc2ccccc21, O=C(c1ccoc1)N1CCC2(CC1)Oc1ccc(F)cc1C(=O)C21CC(c2ccccc2)=NO1 (stereo unspecified), CCCCCCCCCC[N+](C)(C)CC/C=C1/c2ccccc2Sc2ccc(Cl)cc21, CCC(=O)N1CCN(c2ccc(Cl)cc2NC(=O)c2ccc3c(c2)OCCO3)CC1, COc1cc(OC)c2c(-c3ccccc3)cc(=O)oc2c1C(CCN1CCCC(C)C1)c1ccc(N(C)C)cc1 (stereo unspecified), Cc1ccc(O)c(C(=O)c2cnc3c(c2)CN(C)C(=O)N3)c1
